Laboratory results from PubChem BioAssay AID1159580 (chemical genetic matrix, 2015).
Values joined by “and” are separate entries in the source; they are usually repeats but may differ in a detail not shown here. Equal entries are not always repeated. Screen size: about 5,500 compounds; about 2,000 (36%) were called active. Not shown: some 18% with an inconclusive outcome. No stated cut-off is given here; in the data, active means normalized growth mostly below about 0.91 (no sharp cut-off); inconclusive means no clear call, values can overlap the other calls; inactive means mostly above about 0.92. Some of the results follow.

Assay: chemical genetic growth profiling, strain panel (AID 1159580);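 further: tested at 20 µM; growth read once vehicle control cultures reached saturation at 30 °C; 1 = growth at the plate median or of vehicle wells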
Settings: S. cerevisiae deletion strains, growth OD

Measured: normalized growth

O=C(O)c1cc(=O)c(O)c2c(O)c(O)ccc2c1
inactive: locus YAL013W, strain DEP1, stronger effect = lower value 1 | locus YAL021C, strain ccr4, stronger effect = lower value 1.02 | locus YAL026C, strain drs2, stronger effect = lower value 0.993 | locus YAL030W, strain snc1, stronger effect = lower value 1 | locus YBL061C, strain skt5, stronger effect = lower value 0.998 | locus YBR009C, strain hhf1, stronger effect = lower value 0.989 | locus YBR021W, strain FUR4, stronger effect = lower value 0.991 | locus YBR023C, strain chs3, stronger effect = lower value 1 | locus YBR171W, strain sec66, stronger effect = lower value 0.985 | locus YBR229C, strain ROT2, stronger effect = lower value 1.01 | locus YBR231C, strain swc5, stronger effect = lower value 0.988 | locus YBR279W, strain paf1, stronger effect = lower value 0.993 | locus YCL011C, strain gbp2, stronger effect = lower value 0.996 | locus YCL016C, strain dcc1, stronger effect = lower value 1 | locus YCL029C, strain bik1, stronger effect = lower value 1.02 | locus YCL061C, strain MRC1, stronger effect = lower value 0.993 | locus YCL069W, strain vba3, stronger effect = lower value 0.998 | locus YCR088W, strain abp1, stronger effect = lower value 0.99 | locus YDL005C, strain med2, stronger effect = lower value 0.997 | locus YDL035C, strain GPR1, stronger effect = lower value 1 | locus YDL040C, strain nat1, stronger effect = lower value 1.01 | locus YDL074C, strain BRE1, stronger effect = lower value 0.995 | locus YDL101C, strain DUN1, stronger effect = lower value 1.01 | locus YDL134C, strain PPH21, stronger effect = lower value 1 | locus YDL185W, strain tfp1, stronger effect = lower value 0.998 | locus YDL192W, strain arf1, stronger effect = lower value 1.01 | locus YDR001C, strain nth1, stronger effect = lower value 0.997 | locus YDR069C, strain doa4, stronger effect = lower value 0.974 | locus YDR101C, strain arx1, stronger effect = lower value 1.02 | locus YDR137W, strain rgp1, stronger effect = lower value 0.907 | locus YDR150W, strain NUM1, stronger effect = lower value 1 | locus YDR159W, strain sac3, stronger effect = lower value 0.969 | locus YDR162C, strain NBP2, stronger effect = lower value 0.979 | locus YDR195W, strain ref2 0.957 | locus YDR297W, strain sur2, stronger effect = lower value 0.997 | locus YDR318W, strain mcm21, stronger effect = lower value 1.05 | locus YDR334W, strain swr1, stronger effect = lower value 0.984 | locus YDR335W, strain msn5, stronger effect = lower value 0.996 | locus YDR388W, stronger effect = lower value 1.03 | locus YDR392W, strain spt3, stronger effect = lower value 0.997 | locus YDR502C, strain sam2, stronger effect = lower value 1.02 | locus YEL003W, strain gim4, stronger effect = lower value 0.999 | locus YEL037C, strain rad23, stronger effect = lower value 1 | locus YEL061C, strain CIN8 (second series), stronger effect = lower value 1 | locus YEL061C, strain CIN8, stronger effect = lower value 1 | locus YER015W, strain faa2, stronger effect = lower value 0.989 | locus YER016W, strain bim1, stronger effect = lower value 0.999 | locus YER110C, stronger effect = lower value 1.03 | locus YER111C, strain swi4, stronger effect = lower value 0.986 | locus YER155C, strain BEM2 (second series), stronger effect = lower value 1.01 | locus YER155C, strain BEM2, stronger effect = lower value 1.02 | locus YER167W, strain BCK2, stronger effect = lower value 1.03 | locus YFR010W, strain ubp6, stronger effect = lower value 0.986 | locus YGL078C, strain dbp3, stronger effect = lower value 1.01 | locus YGL086W, strain mad1, stronger effect = lower value 1.02 | locus YGL167C, strain pmr1, stronger effect = lower value 1 | locus YGL173C, strain kem1, stronger effect = lower value 1 | locus YGL227W, strain vid30, stronger effect = lower value 0.979 | locus YGL240W, strain doc1, stronger effect = lower value 0.994 | locus YGL248W, strain PDE1, stronger effect = lower value 1 | locus YGL253W, strain hxk2, stronger effect = lower value 0.999 | locus YGR078C, strain PAC10, stronger effect = lower value 0.969 | locus YGR135W, strain pre9, stronger effect = lower value 0.993 | locus YGR229C, strain SMI1, stronger effect = lower value 0.977 | locus YGR252W, strain gcn5, stronger effect = lower value 1.03 | locus YHR013C, strain ard1, stronger effect = lower value 0.975 | locus YHR027C, strain rpn1, stronger effect = lower value 0.998 | locus YHR030C, strain SLT2, stronger effect = lower value 1.01 and 0.987 | locus YHR079C, strain IRE1 (second series), stronger effect = lower value 1.02 | locus YHR079C, strain IRE1, stronger effect = lower value 0.99 | locus YHR094C, strain hxt1, stronger effect = lower value 1.02 | locus YHR129C, strain ARP1, stronger effect = lower value 1.01 | locus YHR142W, strain chs7, stronger effect = lower value 1.02 | locus YHR200W, strain rpn10, stronger effect = lower value 1.03 | locus YIL066C, strain RNR3, stronger effect = lower value 1.03 | locus YIL073C, strain SPO22, stronger effect = lower value 1.14 | locus YIL125W, strain kgd1, stronger effect = lower value 1.01 | locus YIR030C, strain dcg1, stronger effect = lower value 1.03 | locus YJL092W, strain hpr5, stronger effect = lower value 0.998 | locus YJL095W, strain BCK1 (second series), stronger effect = lower value 1 | locus YJL095W, strain BCK1, stronger effect = lower value 0.999 and 0.991 | locus YJL115W, strain asf1, stronger effect = lower value 0.99 | locus YJL129C, strain trk1, stronger effect = lower value 1.04 | locus YJL134W, strain LCB3, stronger effect = lower value 1 | locus YJL154C, strain vps35, stronger effect = lower value 1 | locus YJL164C, strain tpk1, stronger effect = lower value 0.985 | locus YJL166W, strain qcr8, stronger effect = lower value 1 | locus YJL168C, strain set2, stronger effect = lower value 1.01 | locus YJL187C, strain SWE1 (second series), stronger effect = lower value 0.994 | locus YJL187C, strain SWE1, stronger effect = lower value 0.995 | locus YJR043C, strain POL32, stronger effect = lower value 1.04 | locus YJR066W, strain TOR1, stronger effect = lower value 0.892
